Measurements reported in PubChem BioAssay (NCI).
About 83,000 compounds went through this panel and 20% of them were active in at least one assay; those are over-represented in the sample as a whole.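 The test compound was applied at a single concentration to cells in 96-well plates for 48 hours, and percent growth was recorded.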 Unmarked numbers belong to inactive results. Active and inactive are the calls of the source.

System: NCI-H522 lung
Experiment: NCI-60 one-dose screen, 48 h (100 = growth as untreated, 0 = no growth, -100 = all killed)
Settings: 10 µM unless noted
Protocol: Growth inhibition of the NCI-H522 human Non-Small Cell Lung tumor cell line is measured as a screen for anti-cancer activity. Cells are grown in 96 well plates and exposed to the test compound for 48 hours. Compounds are tested at a single concentration, which is 10^-5 M for most compounds. The reported endpoint is percent growth (GI% or GIPRCNT), where numbers from 0 - 100% represent growth inhibition, and numbers from -100% - 0 represent cell death. For example, a value of 40 represents 60% growth inhibition. A value of 0 means no net growth occurred over the course of the experiment. A value of -40 indicates 40% of cells at the beginning of the experiment died by the end of the experiment. A value of -100 means all cells are dead at the end of the experiment.
NCI-60 Human Tumor Cell Lines Screen was performed using the standard one-dose NCI protocol, which is described in more detail at https://dtp.cancer.gov/discovery_development/nci-60/default.htm.
Compounds with GIPRCNT values below 10 were considered active. Activity score was based on GIPRCNT using the following formula: […]
Score is 0 for GIPRCNT values of 100 or above, 50 for GIPRCNT values of 0, and 100 for GIPRCNT values of -100.

`CC[C@]12C=CCN3CC[C@@]4(c5ccc(OC)cc5N(C)[C@H]4[C@@](O)(C(=O)OC)[C@@H]1OC(=O)CCC(=O)O[C@H]1CC[C@H]4[C@@H]5CCC6=CC(=O)CC[C@@H]6[C@H]5CC[C@]14C)[C@@H]32` was tested, and the growth was 3.35% [100 µM] (active).
For `NC(=O)c1cccc(-c2ccc(S(=O)(=O)Nc3ccc4c(c3)N(C(=O)C3CC3)CCC4)cc2)c1`, the growth was 7.75% (active).
`CCCCCn1c(C)cc(/C=C\c2ccc3cc(C)ccc3[n+]2C)c1C` was tested, and the growth was -36.7% (active).
`COc1ccc2[nH]c(C(=O)N3CCN(C(=O)OCc4ccc5c(Br)cc(Br)c(O)c5n4)CC3)cc2c1` was tested, and the growth was -78.4% (active).
With `CCOC(=O)c1cc(C(=O)c2ccc(OC)c(OC)c2)n2ccc(-c3ccccn3)cc12` the growth was -3.85% (active).
For `COc1ccc(-c2nc3ccccn3c2/C=C/C(=O)c2cc(OC)c(OC)c(OC)c2)cc1OC`, the growth was -5.63% (active).
In the case of `ClC1=C(Cl)C(Cl)=C(Cl)C1=Cc1ccccc1`, the growth is reported as -51.1% (active).
For `CC1Cc2c(Cl)ncnc2N(C)c2ccc(Cl)cc21` (stereo not given), the growth was -68.3% (active).
`C[C@H]1[C@H](C)CC[C@]2(C(=O)O)CC[C@]3(C)C(=CC[C@@H]4[C@@]5(C)C/C(=C/c6cccnc6)[C@H](O)C(C)(C)[C@@H]5CC[C@]43C)[C@H]12` was tested, and the growth was -4.55% [100 µM] (active).
For `C=C(C)[C@@H]1CC[C@]2(C(=O)O)CC[C@]3(C)[C@H](CC[C@@H]4[C@@]5(C)C/C(=C/c6ccco6)C(=O)C(C)(C)[C@@H]5CC[C@]43C)[C@@H]12`, the growth was -72.7% [100 µM] (active).

Point of comparison: `CC[C@@H]1NC(=O)[C@@H]2CCCCN2C(=O)[C@@H]2CCCN2C(=O)[C@@H](NC(=O)[C@H](Cc2cc(F)cc(F)c2)NC(=O)Nc2ccc(C3CC3)cc2F)[C@H](C)OC(=O)[C@@H]2C[C@@H](C)CN2C1=O`, growth 19.9%. Against it:
- CC(C)(C)c1cc(C(=O)Nc2ccccc2C(=O)NCCN)cc(C(C)(C)C)c1 — lower, 16.1%
- Cn1cc(-c2nnc(-c3cn(C)c4ncccc34)o2)c2ccccc21 — higher, 21.3%
- N#CCCc1c[nH]c2ccccc12 — higher, 94.6%
- CC(=O)Nc1ccc(C=Nc2ccc3ccccc3c2)cc1 — lower, 13.5%
- Cc1cc(N2CCCCCC2)nc(N2CCN(CC(=O)Nc3ccc4c(ccn4Cc4ccccc4)c3)CC2)n1 — higher, 55%
- CCCn1ccnc1C(O)c1ccc(OCc2ccccc2)c(OC)c1 (stereo not given) — higher, 66.1%
- COc1ccc(CC(C#N)c2ccc(Cl)cc2)cc1 (stereo not given) — higher, 78.1%
- CCCCCCNC(=O)Nc1ncnc2c1ncn2-c1ccccc1 — higher, 82.5%
- O=[N+]([O-])c1cccc(/C=C/c2ccc3ccccc3n2)c1 — higher, 47.5%
- COc1ccc2nc3c(cc2c1)C(=O)CC(c1ccccc1)C3 (stereo not given) — lower, 15.4%
- CNC(=O)c1cc(Oc2ccc3nc(NC(=O)c4ccc5ncccc5c4)sc3c2)ccn1 — higher, 54.3%
- Cc1cc[n+](CCCCCCCCCC[n+]2ccc(C)cc2)cc1 — higher, 91.6%
- CCOC(=O)c1ccc2nc(-c3c(C)nn(-c4ccccc4)c3N3CCOCC3)[nH]c2c1 — higher, 87.2%
- C=CCc1nc2ccccc2s1 — higher, 86.6%
- CNc1cc(C(=O)O)nc(NC)n1 — higher, 97.1%
- CCCCCC1CCCCN1C(=O)OCCCC (stereo not given) — higher, 32%
- CCN(CC)c1ccc2cc(C(Nc3ccc(Cl)cc3)c3nnnn3C(C)(C)C)c(=O)oc2c1 (stereo not given) — higher, 79.5%
- CSc1cccc([N+](=O)[O-])c1 — higher, 84%
- Nc1nnc(CSc2nnc3n(Cc4ccccc4)c(=O)c4c5c(sc4n23)CCCC5)s1 — higher, 66.8%
- COc1c(B(O)O)cccc1-c1nc2ccc3[nH]ncc3c2c2c1CCC2 — higher, 62.7%
- Cc1ccc(S(=O)(=O)NCCCNc2nccc(-c3c(-c4cccc(F)c4)nc4occn34)n2)cc1 — higher, 71.6%
- COc1cc2c(=O)[nH]c3cc([N+](=O)[O-])ccc3c2cc1[N+](=O)[O-] — higher, 28.7%
- Cc1ccc(S(=O)(=O)Oc2ccc([N+](=O)[O-])cc2[N+](=O)[O-])cc1 — lower, 18.3%
- C[n+]1c2ccccc2nc2c(N)cc(N)cc21 — higher, 52.2%
- CC(C)C1=NOC(=O)C1=Cc1cn(-c2ccccc2)nc1-c1cccc([N+](=O)[O-])c1 — higher, 74.7%
- CCN=Cc1c(O)c(O)c(C(C)C)c2cc(C)c(-c3c(C)cc4c(C(C)C)c(O)c(O)c(C=NCC)c4c3O)c(O)c12 — higher, 43.3%
- C/C=C/C1OC23CCCCC2C(C#N)(C(=N)O3)C1(C#N)C#N (stereo not given) — higher, 74.1%
- O=C(Nc1ccc(Nc2ccncc2)cc1)c1ccc([N+](=O)[O-])cc1 — higher, 52.6%

With `C=C(C)[C@@H]1CC[C@]2(COC(=O)c3ccccc3C(=O)O)CC[C@]3(C)[C@H](CC[C@@H]4[C@@]5(C)CC[C@H](OC(=O)c6ccccc6C(=O)O)C(C)(C)[C@@H]5CC[C@]43C)[C@@H]12` the growth was 46.8% [100 µM].
